Measurements reported in PubChem BioAssay (NCI).
Compounds without any hit were thinned out: in the full panel of roughly 83,000, 20% have a hit.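 Single-dose data. Exposure time 48 hours. Values below 10 considered active.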 Values without a mark were called inactive. Activity calls are given as the source filed them.

Experiments:
Experiment in all cases: NCI-60 one-dose screen, 48 h (100 = growth as untreated, 0 = no growth, -100 = all killed)
Conditions in all cases: 10 µM unless noted
[1] = system: HCT-15 colon
[2] = system: HT29 colon
[3] = system: SNB-75 CNS
[4] = system: SNB-19 CNS
[5] = system: U251 CNS
[6] = system: PC-3 prostate
[7] = system: SK-MEL-5 melanoma
[8] = system: UACC-62 melanoma
[9] = system: LOX IMVI melanoma
[10] = system: SK-MEL-2 melanoma
[11] = system: EKVX NSCLC
[12] = system: SN12C renal
[13] = system: UO-31 renal
[14] = system: TK-10 renal
[15] = system: ACHN renal
[16] = system: CAKI-1 renal
[17] = system: A498 renal
[18] = system: CCRF-CEM leukemia
[19] = system: MOLT-4 leukemia
[20] = system: SK-MEL-28 melanoma

Structure (SMILES) | growth [1] | growth [2] | growth [3] | growth [4] | growth [5] | growth [6] | growth [7] | growth [8] | growth [9] | growth [10] | growth [11] | growth [12] | growth [13] | growth [14] | growth [15] | growth [16] | growth [17] | growth [18] | growth [19] | growth [20]
CCN1CCN(Cc2ccc(NC(=O)c3nc4ccc5[nH]ncc5c4c4c3CCCC4)cc2C(F)(F)F)CC1 | -47.8% (active) | -74.3% (active) | 80.8% | 13.9% | -85.7% (active) | 19.8% | -75.3% (active) | -68.7% (active) | -94.6% (active) | 92% | 74.3% | -75.6% (active) | -91.8% (active) | -33.7% (active) | -97.1% (active) | -11.7% (active) | 93.2% | 3.68% (active) | -28.9% (active) | –
C[C@]12CCc3nc(Nc4ccc(O)cc4)sc3C1=CC[C@@H]1[C@@H]2CC[C@]2(C)/C(=N/NC(N)=S)CC[C@@H]12 | -48% (active) | -47.6% (active) | -2.86% (active) | -13.1% (active) | -70.3% (active) | -33.7% (active) | -61.2% (active) | -74.8% (active) | -52.5% (active) | -13.5% (active) | -19.1% (active) | -46.7% (active) | -42% (active) | -7.19% (active) | -72.4% (active) | -36.2% (active) | 93.1% | -7.49% (active) | -5.84% (active) | –
CC(=O)N1N=C(c2ccc(C)cc2)CC1c1cn(-c2ccccc2)nc1-c1cccc(Nc2ccnc3cc(Cl)ccc23)c1 (centres undefined) | 62.2% | 47.7% | 102% | 83.4% | 14.9% | 99.8% | 73.8% | 82.2% | 10.4% | – | – | 46.2% | 77.1% | 61.3% | – | 101% | 82.2% | -19.7% (active) | 23.4% | 51.9%
COc1ccc(C2=NN(C=O)C(c3ccc(OS(=O)(=O)c4ccc(C)cc4)c(OC)c3)C2)cc1 (centres undefined) | 61.8% | 35% | 68.9% | 62.5% | 60.3% | 48.4% | 6.93% (active) | 50.1% | 57.3% | – | – | 76.9% | 53.9% | 73.2% | – | 52.7% | 39.6% | 37.9% | 40.7% | 75.5%
CNC(=O)c1cc(Oc2ccc(NC(=O)c3[nH]c(SC)nc3-c3ccc(F)cc3)cc2)ccn1 | 72.5% | 12.8% | 78.7% | 99.3% | 84.6% | 33.2% | 23.3% | 5.44% (active) | 57.7% | – | – | 39.2% | 60.5% | 88.3% | 39.8% | – | 61.1% | 85.3% | 38.4% | 22.3%
CN1CCN(Cc2ccc(NC(=O)c3cccc(C#Cc4cnc(N)c5ncccc45)c3F)cc2C(F)(F)F)CC1 | -57.2% (active) | -55.5% (active) | 53.9% | 96.4% | -88.2% (active) | 30.7% | 44.1% | 55.5% | -88.8% (active) | -1.16% (active) | 66.8% | 44.5% | -96.6% (active) | 56.2% | -77.2% (active) | 33.6% | -15.1% (active) | 7.7% (active) | 1.77% (active) | –
COC(=O)/C=C/c1cc(OC(C)=O)c2c(c1)[C@@H](C(=O)OC)[C@H](c1ccc(OC(C)=O)c(OC(C)=O)c1)O2 | 8.71% (active) | 11.8% | -3.49% (active) | 34.6% | 18.1% | 14.3% | -42.4% (active) | 33.6% | 7.76% (active) | 37.9% | 34.2% | 24.2% | 39.3% | 48.5% | 24.3% | 17.9% | -14.3% (active) | 6.74% (active) | 14.9% | –
COc1cc2cc(C(=O)Nc3ccccc3)c(N)nc2cc1OC | 2.25% (active) | -70.6% (active) | 15.5% | 21.2% | -6.06% (active) | 17.7% | -95.1% (active) | -85.3% (active) | -93.3% (active) | – | – | 49.1% | 5.81% (active) | -48% (active) | – | -13.8% (active) | 52.4% | -21.7% (active) | -44.6% (active) | -98.3% (active)
